# Measured values taken from the supplement of paper PMC10849652.
# Of roughly 7,900 targets only a part is listed; those with a hit were picked by preference. About 0.6% of all pairs of compound and target were hits. Values without a mark were called inactive.
# Experiments:
# Test in all cases: log2 fold change, soluble protein after heating vs DMSO (PISA); higher = thermal stabilisation; K562 cells, 10 uM, 30 min; active = over 0.2 and 3.5 SD of the protein, either way, in both replicates (recomputed)
# [1] = compound: CC1=C(C=C(C=C1)NC(=O)C2=CC(=CC=C2)C(C)(C)C#N)NC3=CC4=C(C=C3)N=CN(C4=O)C
# Method in brief: (§1)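 Soluble protein was quantified by TMTpro 16plex LC-MS/MS after channel sums were equalised. It was obtained as the supernatant after 21,000xg for 90 min from pooled aliquots of K562 cells (2×10^6 cells/mL, 10 μM compound, 30 min) heated for 3 min across 48°C-58°C and extracted in PBS with 0.5% NP-40 at 4°C. Thermal stability values are relative to control samples and come from duplicates. They are given as log2 fold changes.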
# [2] = compound: CC1=C(C=C(C=C1)NC(=O)C2=CC(=CC=C2)N(C)C)NC(=O)C3=CC=C(C=C3)O
# Method in brief: as §1
# [3] = compound: CC1=CC=C(C=C1)SC2=C3C=C(SC3=CN=C2)C(=O)N
# Method in brief: as §1
# [4] = compound: CC1=NC(=CC=C1)C2=C(N=C(N2)C(C)(C)C)C3=CC4=NC=CN=C4C=C3
# Method in brief: as §1
# [5] = compound: CCCCN(Cc1ccc(C(=O)NO)cc1)C(=O)Nc1ccccc1 [Nexturastat A]
# Method in brief: as §1
# [6] = compound: CCCS(=O)(=O)Nc1ccc(F)c(C(=O)c2c[nH]c3ncc(-c4ccc(Cl)cc4)cc23)c1F [vemurafenib]
# Method in brief: as §1
# [7] = compound: CCCS(=O)(=O)Nc1ccc(F)c(C(=O)c2c[nH]c3ncc(Cl)cc23)c1F
# Method in brief: as §1
# [8] = compound: CCCc1cc(C)[nH]c(=O)c1CNC(=O)c1cc(-c2ccnc(N3CCN(C)CC3)c2)cc2c1cnn2C(C)C
# Method in brief: as §1
# [9] = compound: CCN(CC)Cc1ccc2cc(COC(=O)Nc3ccc(C(=O)NO)cc3)ccc2c1 [givinostat]
# Method in brief: as §1
# [10] = compound: CCN(CCCOc1ccc2c(Nc3cc(CC(=O)Nc4cccc(F)c4)[nH]n3)ncnc2c1)CCOP(=O)(O)O [barasertib]
# Method in brief: as §1
# UniProt Q15904, sequence (Q15904 whole entry, looked up): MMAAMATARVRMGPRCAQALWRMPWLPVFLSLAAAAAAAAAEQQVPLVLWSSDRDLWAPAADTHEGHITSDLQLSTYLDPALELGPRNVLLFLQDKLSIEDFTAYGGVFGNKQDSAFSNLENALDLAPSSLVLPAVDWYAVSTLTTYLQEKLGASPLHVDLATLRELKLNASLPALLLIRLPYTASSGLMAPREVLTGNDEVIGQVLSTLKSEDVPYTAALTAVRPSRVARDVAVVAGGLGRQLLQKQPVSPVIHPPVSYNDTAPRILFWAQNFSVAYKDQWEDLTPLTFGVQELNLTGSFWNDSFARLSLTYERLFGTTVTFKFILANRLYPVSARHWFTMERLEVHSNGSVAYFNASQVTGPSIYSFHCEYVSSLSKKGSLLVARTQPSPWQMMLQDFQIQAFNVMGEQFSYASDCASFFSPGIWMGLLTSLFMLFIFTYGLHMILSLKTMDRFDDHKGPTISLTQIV
# UniProt P49189, sequence (P49189 whole entry, looked up): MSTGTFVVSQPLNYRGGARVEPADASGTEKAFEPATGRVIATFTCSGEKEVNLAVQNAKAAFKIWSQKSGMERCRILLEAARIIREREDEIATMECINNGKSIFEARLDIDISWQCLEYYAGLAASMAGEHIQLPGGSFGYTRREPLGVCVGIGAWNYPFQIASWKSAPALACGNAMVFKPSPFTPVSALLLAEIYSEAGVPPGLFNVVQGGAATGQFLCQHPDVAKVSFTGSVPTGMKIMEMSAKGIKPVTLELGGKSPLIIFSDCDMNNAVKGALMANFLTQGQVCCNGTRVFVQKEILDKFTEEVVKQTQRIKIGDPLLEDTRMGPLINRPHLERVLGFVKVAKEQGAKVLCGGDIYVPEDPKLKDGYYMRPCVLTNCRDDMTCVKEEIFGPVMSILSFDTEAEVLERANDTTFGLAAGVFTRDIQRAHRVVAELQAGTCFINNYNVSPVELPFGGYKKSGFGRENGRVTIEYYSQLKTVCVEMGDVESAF
# UniProt P35670, sequence (P35670 whole entry, looked up): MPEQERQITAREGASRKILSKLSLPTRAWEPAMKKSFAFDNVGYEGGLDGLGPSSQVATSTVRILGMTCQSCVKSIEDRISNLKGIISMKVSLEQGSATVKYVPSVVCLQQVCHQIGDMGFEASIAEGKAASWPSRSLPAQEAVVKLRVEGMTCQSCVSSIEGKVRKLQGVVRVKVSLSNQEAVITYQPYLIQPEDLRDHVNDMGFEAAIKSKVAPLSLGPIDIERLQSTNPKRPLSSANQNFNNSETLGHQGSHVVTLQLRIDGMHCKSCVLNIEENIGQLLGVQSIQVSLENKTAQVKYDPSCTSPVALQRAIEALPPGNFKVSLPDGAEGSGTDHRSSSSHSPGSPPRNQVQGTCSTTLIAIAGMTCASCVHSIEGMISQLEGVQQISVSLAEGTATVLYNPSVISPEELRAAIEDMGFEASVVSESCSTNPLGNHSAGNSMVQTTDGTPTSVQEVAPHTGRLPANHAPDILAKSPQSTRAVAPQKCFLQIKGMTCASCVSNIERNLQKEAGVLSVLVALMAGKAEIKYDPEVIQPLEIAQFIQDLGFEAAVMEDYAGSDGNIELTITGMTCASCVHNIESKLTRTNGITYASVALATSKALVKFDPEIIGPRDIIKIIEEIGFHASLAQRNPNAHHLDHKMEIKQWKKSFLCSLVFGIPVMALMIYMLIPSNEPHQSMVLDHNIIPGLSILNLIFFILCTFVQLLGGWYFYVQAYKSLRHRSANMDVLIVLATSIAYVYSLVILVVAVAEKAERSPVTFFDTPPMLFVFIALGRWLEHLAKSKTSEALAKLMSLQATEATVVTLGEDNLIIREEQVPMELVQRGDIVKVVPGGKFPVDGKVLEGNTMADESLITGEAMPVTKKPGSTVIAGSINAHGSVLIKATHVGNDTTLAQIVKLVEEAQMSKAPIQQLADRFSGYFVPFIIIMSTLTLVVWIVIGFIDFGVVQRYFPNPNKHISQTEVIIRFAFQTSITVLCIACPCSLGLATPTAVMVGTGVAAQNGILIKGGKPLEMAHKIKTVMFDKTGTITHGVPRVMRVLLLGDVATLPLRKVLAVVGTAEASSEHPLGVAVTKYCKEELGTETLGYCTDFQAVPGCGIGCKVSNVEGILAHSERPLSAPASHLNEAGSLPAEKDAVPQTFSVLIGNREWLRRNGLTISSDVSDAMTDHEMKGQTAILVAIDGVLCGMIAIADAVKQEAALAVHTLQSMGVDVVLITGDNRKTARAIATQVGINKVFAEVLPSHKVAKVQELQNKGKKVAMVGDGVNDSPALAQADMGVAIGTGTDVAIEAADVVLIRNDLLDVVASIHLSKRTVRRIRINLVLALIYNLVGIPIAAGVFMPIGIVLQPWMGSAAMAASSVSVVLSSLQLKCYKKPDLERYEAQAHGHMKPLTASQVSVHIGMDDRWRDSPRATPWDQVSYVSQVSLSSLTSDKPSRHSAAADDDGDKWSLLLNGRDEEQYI
# UniProt O00763, sequence (O00763 whole entry, looked up): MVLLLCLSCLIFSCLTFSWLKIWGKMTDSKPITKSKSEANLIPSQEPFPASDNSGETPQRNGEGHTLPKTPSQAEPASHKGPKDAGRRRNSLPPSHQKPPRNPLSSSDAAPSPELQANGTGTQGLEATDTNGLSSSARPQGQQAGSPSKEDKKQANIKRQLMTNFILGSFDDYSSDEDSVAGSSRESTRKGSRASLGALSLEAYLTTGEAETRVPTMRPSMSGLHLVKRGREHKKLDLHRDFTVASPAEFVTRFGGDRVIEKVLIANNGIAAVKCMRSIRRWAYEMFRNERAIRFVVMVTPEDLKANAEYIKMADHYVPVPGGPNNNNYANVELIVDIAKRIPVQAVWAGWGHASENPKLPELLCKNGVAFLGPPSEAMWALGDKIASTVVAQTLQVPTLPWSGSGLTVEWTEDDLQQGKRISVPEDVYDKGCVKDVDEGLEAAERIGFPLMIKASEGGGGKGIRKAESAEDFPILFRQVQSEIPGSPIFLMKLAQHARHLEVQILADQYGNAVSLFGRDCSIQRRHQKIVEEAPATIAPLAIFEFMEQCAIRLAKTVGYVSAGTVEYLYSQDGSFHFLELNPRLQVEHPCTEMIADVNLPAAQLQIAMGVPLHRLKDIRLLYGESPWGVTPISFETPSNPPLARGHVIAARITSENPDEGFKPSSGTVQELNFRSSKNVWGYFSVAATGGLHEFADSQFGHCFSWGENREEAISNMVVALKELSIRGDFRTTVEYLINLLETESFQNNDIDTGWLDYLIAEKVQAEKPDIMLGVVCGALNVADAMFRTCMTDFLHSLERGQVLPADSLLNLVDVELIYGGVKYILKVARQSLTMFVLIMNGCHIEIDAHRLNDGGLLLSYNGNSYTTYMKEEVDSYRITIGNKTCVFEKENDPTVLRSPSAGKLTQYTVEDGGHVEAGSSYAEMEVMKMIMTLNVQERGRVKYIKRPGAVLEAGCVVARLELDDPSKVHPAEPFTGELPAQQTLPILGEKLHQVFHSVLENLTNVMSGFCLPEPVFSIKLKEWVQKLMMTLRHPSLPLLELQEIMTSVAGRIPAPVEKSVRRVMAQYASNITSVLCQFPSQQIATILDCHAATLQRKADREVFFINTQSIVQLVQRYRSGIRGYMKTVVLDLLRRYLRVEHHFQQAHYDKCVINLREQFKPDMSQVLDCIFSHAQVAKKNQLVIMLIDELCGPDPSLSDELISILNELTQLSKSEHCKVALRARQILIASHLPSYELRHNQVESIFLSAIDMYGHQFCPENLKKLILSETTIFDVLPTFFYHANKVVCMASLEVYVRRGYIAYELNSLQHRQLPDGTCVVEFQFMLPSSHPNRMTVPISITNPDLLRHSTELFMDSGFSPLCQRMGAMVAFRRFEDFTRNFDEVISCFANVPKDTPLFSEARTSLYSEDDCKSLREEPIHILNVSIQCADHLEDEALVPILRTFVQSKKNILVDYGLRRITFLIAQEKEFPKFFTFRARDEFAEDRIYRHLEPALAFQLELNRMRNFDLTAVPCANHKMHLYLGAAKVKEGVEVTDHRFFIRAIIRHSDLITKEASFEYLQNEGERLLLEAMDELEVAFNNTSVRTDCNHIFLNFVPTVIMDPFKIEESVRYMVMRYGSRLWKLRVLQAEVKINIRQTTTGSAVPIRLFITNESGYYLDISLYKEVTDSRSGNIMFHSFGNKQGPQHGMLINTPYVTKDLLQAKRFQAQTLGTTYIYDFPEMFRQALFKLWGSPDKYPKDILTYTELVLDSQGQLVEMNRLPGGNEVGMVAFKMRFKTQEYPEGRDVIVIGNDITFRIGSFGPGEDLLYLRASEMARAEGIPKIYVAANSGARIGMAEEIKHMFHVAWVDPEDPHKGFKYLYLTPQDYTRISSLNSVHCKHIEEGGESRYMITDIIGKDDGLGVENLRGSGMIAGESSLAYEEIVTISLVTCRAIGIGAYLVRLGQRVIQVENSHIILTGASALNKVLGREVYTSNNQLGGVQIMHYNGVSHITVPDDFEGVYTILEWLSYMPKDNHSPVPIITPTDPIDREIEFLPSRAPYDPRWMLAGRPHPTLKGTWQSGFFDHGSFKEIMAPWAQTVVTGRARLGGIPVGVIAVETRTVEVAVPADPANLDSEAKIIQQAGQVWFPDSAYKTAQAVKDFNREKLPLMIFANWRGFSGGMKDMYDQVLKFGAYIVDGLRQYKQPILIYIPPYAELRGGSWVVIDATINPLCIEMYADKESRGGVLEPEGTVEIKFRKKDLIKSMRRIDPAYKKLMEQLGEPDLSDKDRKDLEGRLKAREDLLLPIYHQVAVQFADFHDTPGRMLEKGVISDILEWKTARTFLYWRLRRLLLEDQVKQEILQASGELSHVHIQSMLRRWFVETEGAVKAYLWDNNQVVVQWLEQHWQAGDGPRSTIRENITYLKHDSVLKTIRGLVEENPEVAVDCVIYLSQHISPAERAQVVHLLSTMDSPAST
# UniProt Q9UHQ4, sequence (Q9UHQ4 whole entry, looked up): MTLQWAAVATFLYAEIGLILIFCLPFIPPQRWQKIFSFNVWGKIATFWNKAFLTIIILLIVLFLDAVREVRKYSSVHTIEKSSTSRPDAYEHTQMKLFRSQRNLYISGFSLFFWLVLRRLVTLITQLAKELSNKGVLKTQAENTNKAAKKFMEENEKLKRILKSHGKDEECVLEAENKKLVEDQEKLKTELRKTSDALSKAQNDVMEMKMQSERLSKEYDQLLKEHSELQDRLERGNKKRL
Target,log2 fold change [1],log2 fold change [2],log2 fold change [3],log2 fold change [4],log2 fold change [5],log2 fold change [6],log2 fold change [7],log2 fold change [8],log2 fold change [9],log2 fold change [10]
AARSD1 isoform 3 (UniProt Q9BTE6),0.016,-0.04,-0.003,0.034,-0.077,0.003,0.122,0.03,-0.273 (active),0.032
ACSL5 isoform 3 (UniProt Q9ULC5),0.106,0.061,-0.025,0.088,-0.009,0.001,0.083,-0.019,-0.023,0.013
BCAP29 isoform 2 (UniProt Q9UHQ4),-0.078,0.006,0.015,0.01,-0.032,-0.033,-0.036,-0.116,-0.075,0.025
ATAD3A isoform 2 (UniProt Q9NVI7),-0.04,0.005,0.007,0.017,0.207,0.033,0.052,0,0.045,0.009
ACO2 (UniProt Q99798),0.071,-0.063,0.012,0.035,-0.073,0.055,0.027,-0.003,-0.014,0.037
ATIC (UniProt P31939),0.083,-0.022,0.059,0.022,-0.076,0.025,0.052,0.019,-0.036,0.013
ADD3 isoform 2 (UniProt Q9UEY8),0.034,-0.021,-0.08,-0.017,-0.029,0.059,0.014,-0.017,,
ATP6AP1 (UniProt Q15904),0.009,-0.025,0.004,-0.027,0.114,-0.003,-0.018,-0.009,0.038,0.016
BRD8 (UniProt Q9H0E9),0.002,0.026,-0.01,0.017,-0.098,0.027,0.01,0.002,-0.153,-0.026
ACACB (UniProt O00763),-0.037,0.01,0.006,-0.065,0.344,0.108,0.012,0.152,0.149,0.06
ACTR1B (UniProt P42025),-0.056,-0.124,0.001,-0.003,-0.134,-0.029,-0.022,-0.009,0.006,0.031
ATP1A1 (UniProt P05023),0.002,0.01,0.015,0.025,-0.019,0.017,0.005,0.068,-0.001,-0.02
ARL3 (UniProt P36405),-0.016,0.018,0.016,0.025,-0.063,0.002,0.059,-0.033,0.005,-0.022
BPHL (UniProt Q86WA6),-0.037,-0.031,-0.058,0.017,-0.205,0.004,-0.062,0.057,0.023,-0.006
ALDH6A1 (UniProt Q02252),-0.02,0.032,-0.039,0.044,-0.014,0.025,0.011,0.029,-0.017,-0.038
ACBD6 (UniProt Q9BR61),0.039,-0.04,0.139,0.067,0.28,0.029,0.022,0.127,-0.011,0.018
ATG4B isoform 2 (UniProt Q9Y4P1),-0.046,-0.287,0.218,-0.072,0.132,0.087,-0.02,0.031,0.126,0.126
ACADVL isoform 3 (UniProt P49748),-0.004,0.01,0.024,-0.002,-0.073,-0.009,0.01,-0.002,0.026,0.006
B4GALT1 (UniProt P15291),-0.009,-0.027,0.002,-0.05,-0.022,0.035,0.012,-0.044,-0.113,-0.01
AAR2 (UniProt Q9Y312),-0.01,-0.026,-0.032,-0.035,0.074,-0.018,0.021,-0.105,0.018,-0.023
APAF1 (UniProt O14727),0.023,0.014,-0.003,-0.125,0.056,-0.006,-0.068,-0.1,0.395 (active),
ARL6IP6 (UniProt Q8N6S5),-0.112,-0.038,0.009,-0.071,0.106,0,0.049,0.034,0.099,-0.048
ALG11 (UniProt Q2TAA5),0.006,-0.018,-0.041,0.013,-0.004,0.053,0.019,-0.04,0,0.043
ALKBH4 (UniProt Q9NXW9),0.071,-0.008,-0.015,0.019,-0.125,-0.048,0.032,-0.015,-0.05,-0.016
BMP2K (UniProt Q9NSY1),0.01,0.033,-0.017,-0.011,0.126,0.011,0.01,-0.04,0.007,-0.014
ATP7B (UniProt P35670),-0.005,-0.113,0.028,0.032,-0.013,-0.001,0.032,0.036,-0.005,-0.02
ABCB6 (UniProt Q9NP58),0.085,-0.084,0.019,0.019,0.001,0.073,-0.022,-0.041,-0.002,0.008
AKAP8 (UniProt O43823),-0.082,0.029,-0.03,-0.009,0.313 (active),-0.062,-0.05,-0.034,-0.027,0.024
ALDH9A1 isoform 3 (UniProt P49189),0.01,0.012,0.03,0.01,-0.049,0.006,0.006,-0.019,-0.005,0.01
ATP23 (UniProt Q9Y6H3),0.027,-0.013,0.122,0.058,-0.172,0.021,-0.039,-0.031,-0.012,-0.049
